# Screening data as filed in PubChem.
# CF NFkB inh: inhibitors of PAF-induced NF-kB signaling, primary screen, cell-based, GFP fluorescence, uHTS; KKLEB NF-kB-GFP reporter, GFP fluorescence overnight; inhibition, % at 5 µM; 0.86% of 360,000 active;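 active = at least 50% inhibition at 5 µM, scaled per plate between neutral and stimulator controls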;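 note: PAF is a Pseudomonas aeruginosa culture filtrate used as stimulus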
# Beta2AR agonist: beta2AR agonists driving receptor internalization, primary screen, cell-based, FAP fluorogen, flow cytometry; Am2.2-beta2AR cells; response, % (no concentration beside the values); 0.43% of 340,000 active; AID 504454, 2011;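 active = response above a set limit, near 3 SD of response in nonfluorescent compounds, cut at about 42% in these data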
# MITF TRPM1 inh: inhibitors of MITF-dependent TRPM1 promoter reporter, primary screen, cell-based, SK-MEL-5, single point, luciferase; SK-MEL-5 TRPM1 promoter luciferase, 24 h; inhibition, % at 12.5 µM; 0.83% of 330,000 active; AID 488899, 2010;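 active = mean inhibition across replicates of 60% or more, whatever share of single replicates reaches that level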
# HIF-2a block: HIF-2a reporter inhibitors, primary screen, luminescence, 786-0 RCC cells | inhibition, % at 18.8 µM | 0.72% of 360,000 active | 786-0 RCC cells HIF-2a reporter, luciferase luminescence, overnight;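 active = inhibition of the luminescence signal of 40% or more relative to plate controls, in a single-dose primary screen at 18.75 µM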
# KKLEB tox: cytotoxicity in KKLEB CF airway cells, primary screen, cytotoxicity control for CF NF-kB inhibitor project, cell-based, uHTS, fluorescence assay plates; KKLEB CF airway cells viability, ATPlite luminescence, overnight; stronger effect = lower value; cells stimulated with P. aeruginosa culture filtrate; activity change (cytotoxicity), % at 5 µM; 0.36% of 360,000 active; AID 602141, 2011;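 active = corrected activity change at or below -50% at 5 µM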
# Peg3 prom inh: Peg3 promoter-driven luciferase inhibitors, primary screen, cell-based, HeLa, luciferase luminescence; HeLa PEG-Prom luciferase reporter, overnight; inhibition, % at 20 µM; 1.7% of 360,000 active;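 active = inhibition of at least 50% at 20 µM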
# CF NFkB conf: inhibitors of PAF-induced NF-kB signaling, retest, confirmation, cell-based, GFP fluorescence, single concentration | shares compounds with CF NFkB inh | KKLEB CF airway cells, overnight | inhibition, % at 5 µM | 64% of 1,300 active | AID 602472, 2012; in the data active = inhibition above about 40%;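 note: stimulus PAF is a Pseudomonas aeruginosa filtrate and not platelet activating factor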
# Mdm2 MdmX conf: retested Mdm2-MdmX interaction blockers, confirmation, cell-based, luminescence, single concentration, set 2; shares compounds with HIF-2a block; SaOS-2 split-luciferase Mdm2/MdmX complementation; inhibition, % at 8 µM; 99% of 740 active; AID 504601, 2011;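 active = mean inhibition of the luminescence signal across two replicates at or above 26 percent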
# HIF-2a conf: HIF-2a reporter inhibitor retest, confirmation, luminescence, 786-0 RCC cells. shares compounds with HIF-2a block. HIF-2a luciferase reporter luminescence, overnight. inhibition, % at 18.8 µM. 56% of 1,800 active. AID 651580, 2012;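 active = mean inhibition across four replicates of at least 40 percent at the single tested concentration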
# HIF-1a cs: HIF-1a luciferase reporter signal reduction – MiaPaCa-2 cells, single concentration, counter-screen for HIF-2a inhibitor project, confirmation; AID 651589, 2012; MiaPaCa-2 HIF-1a luciferase reporter, desferoxamine, overnight; shares compounds with HIF-2a block; 72% of 1,800 active; inhibition, % at 18.8 µM;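 active = mean inhibition of the reporter signal across four replicates at the single tested dose of 50% or more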
# Hits are given with their value; . = inactive; / = no result shown. In the library only some 2.8% were active in any assay of this set; here they are far more common.
SMILES,CF NFkB inh,Beta2AR agonist,MITF TRPM1 inh,HIF-2a block,KKLEB tox,Peg3 prom inh,CF NFkB conf,HIF-2a conf,HIF-1a cs,others
Cc1cc(Cl)cc2c1NC(=O)[C@]21[C@@H]2C(=O)N(Cc3ccccc3)C(=O)[C@@H]2[C@@H]2CCCN21,.,.,.,.,.,.,/,/,/,
CCOc1ccccc1C(=O)N/N=C/c1coc2ccc(C)cc2c1=O,71.4,.,.,.,.,.,.,/,/,
COc1cccc(-n2nc(C#N)c(Cl)cc2=O)c1,105.9,84.0,90.6,96.0,.,107.7,.,/,/,Mdm2 MdmX conf=103.7
C#CCN(C[C@@H]1[C@@H](OC(=O)NC2CCCC2)[C@@H](OC(=O)NC2CCCC2)Cn2c(=O)ccc(=O)n21)S(=O)(=O)c1ccc(C)cc1,63.6,/,/,97.0,.,96.0,.,99.4,107.8,
CCn1c(=O)c(C(=O)Nc2ccccc2)c(O)c2ccccc21,.,.,.,.,.,.,/,/,/,
CCNC(=O)c1cc2c(c(-c3cccc(-c4ccccc4F)c3)n1)[C@H](CCO)N(C(=O)CC)C2,/,/,/,.,/,/,/,/,/,
CC(C)(C)C(=O)/C(=C/c1ccncc1)n1cncn1,75.4,.,81.6,93.0,.,100.8,82.6,62.3,105.6,Mdm2 MdmX conf=102.5
CCOc1cc(/C=C2\COc3ccccc3C2=O)cc(Br)c1OCC(=O)N(C)C,97.8,55.0,88.6,90.7,.,104.7,.,60.5,105.3,
COc1ccc(-c2[nH]ncc2-c2ccc3c(c2)OCCO3)c(O)c1,89.3,.,.,.,.,.,101.9,/,/,Mdm2 MdmX conf=96.0
C[C@H](CO)N1C[C@H](C)[C@@H](CN(C)Cc2ccc3c(c2)OCCN3C)OCc2cnnn2CCCC1=O,.,/,/,.,.,.,/,/,/,
O=C(O)c1ccc(S(=O)(=O)NN=Cc2c[nH]c3ccccc23)cc1,.,/,/,.,.,.,/,/,/,
CC(=O)Nc1ccc(C=C(C#N)c2ccc(C)cc2)cc1,.,/,/,.,.,.,/,/,/,
O=C(NCc1ccco1)c1nc2c(nnn2Cc2ccccc2Cl)c(=O)[nH]1,89.7,.,71.8,45.3,.,93.8,99.9,57.1,105.9,
COc1ccc(S(=O)(=O)c2c(O)c3ccc(C(=O)Nc4ccccc4Cl)cc3[nH]c2=O)cc1,75.7,.,.,.,.,.,69.3,/,/,
CCCC[n+]1ccn(C2=C([O-])c3ccccc3C(=O)/C2=N\S(=O)(=O)c2ccc(Cl)cc2)c1,.,.,.,.,.,.,/,/,/,
O=C(Nc1cccc2c1CCCC2)c1cc(C2CCCCN2S(=O)(=O)c2cccs2)on1 (stereo not drawn),.,/,/,.,.,.,/,/,/,
COc1ccc(OC)c(-c2nnc3n2N=C(c2ccc(OC)c(OCC4CC4)c2)CS3)c1,60,.,65,.,.,.,84,/,/,
Cn1nnnc1Sc1ncnc2scc(-c3ccc[nH]3)c12,83,.,84,72,.,.,64,41,100,
C=C1CCC[C@]2(C)C[C@H]3OC(=O)C(CN(Cc4ccc(OC)c(OC)c4)CC(C)O)[C@H]3CC12 (stereo partly drawn),56.2,.,.,.,.,.,47.4,/,/,
O=C(NC(=Nc1nc2ccccc2o1)NC(=O)c1ccccc1)c1ccccc1,.,.,.,.,.,.,/,/,/,
C[C@@H](c1ccccc1)N1C[C@@H](COCc2ccccc2)Oc2cc(N3CCC[C@H]3CO)ccc2S1(=O)=O,/,/,/,.,/,/,/,/,/,
